# Screening results (PubChem BioAssay)
# SARS PLpro yeast: blocks SARS-CoV papain-like protease in a yeast assay. S. cerevisiae expressing SARS-CoV PLpro, growth rescue. Potency, µM (highest dose often 32.9 µM), inactives show at the highest dose activity, positive = growth rescue, usual class: activators. actives 0.19% (n = 330,000). AID 485353; calls by dose curve; also: potency is read from the fitted curve at half-maximal effect; 0% is about no effect; nearly all actives have a fitted effect of over 55% in size
# HCMV antiviral: blocks human cytomegalovirus replication; HFF cells, HCMV-luciferase reporter, 72 h; hits give low values; activity change, negative = inhibition, % at 57.5 µM; actives 4.5% (n = 410,000); AID 1259415; in the data active = activity change below about -60%; inconclusive = no clear call, values can overlap the other calls; inactive = above about -39%; also: % is scaled to controls: 0 for no effect and ±100 for the full control effect
#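 After 16 h attachment at 37C, HFF cells received test compound and HCMV-luciferase (1 PFU/cell); reporter luminescence read 72 h later, data normalized against buffer-only and known inhibitor Salinomycin.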
# LASV entry inh: blocks Lassa virus binding to or entry into cells; Lassa virus pseudotype entry inhibition, cell reporter; Potency, µM (highest dose often 37.9 µM), without a hit: at the top dose activity change, negative = inhibition, actives largely listed as inhibitors; actives 1.2% (n = 300,000); AID 540256; calls by dose curve; tested in HEK293 cells; also: potency is read from the fitted curve at half-maximal effect; % is scaled to controls: 0 for no effect and ±100 for the full control effect; nearly all actives have a fitted effect of over 50% in size
# MARV entry inh: inhibitors of Marburg virus binding or cell entry; actives 1.8% (n = 300,000); Marburg virus pseudotyped entry inhibition, cell reporter; Potency, µM (series often up to 37.8 µM), for the others: at the highest dose activity change, negative = inhibition, hits mostly inhibitors; calls by dose curve; tested in HEK293 cells; also: potency is read from the fitted curve at half-maximal effect; % is scaled to controls: 0 for no effect and ±100 for the full control effect
# FMDV inh: foot and mouth disease virus antiviral activity. FMDV antiviral cell-based qHTS. Potency, µM (highest dose often 57.9 µM), for inactives: top-dose activity change, negative = inhibition, hits mostly inhibitors. actives 1.2% (n = 410,000). AID 1159524; calls by dose curve; tested in HEK293T cells; also: read-out not given here; potency is read from the fitted curve at half-maximal effect; % is scaled to controls: 0 for no effect and ±100 for the full control effect; nearly all actives have a fitted effect of over 45% in size
# HCV inh: HCV inhibition; actives 3.4% (n = 340,000); Huh7.5.1 HCVcc-Cre infection, luciferase reporter, 44 h; AID 651820; Potency, µM (series often up to 41.8 µM), without a hit: at the highest dose activity change, negative = inhibition, actives largely listed as inhibitors; active = well fitted inhibition curve with a large enough effect; inconclusive = small, poorly fitted or top-dose-only effect, or another doubt; inactive = no such curve, though single readings can be large or run the other way; also: potency is read from the fitted curve at half-maximal effect; % is scaled to controls: 0 for no effect and ±100 for the full control effect
#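 Seed cells (1,000/well) for 4 h; treat with compound and infect with HCVcc-Cre, moi about 0.5. Incubate 44 h, then detect luciferase activity.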
# The depositor's hits bear a star; ? = inconclusive; / = no result given; ! = a repeat was not active; [ ] = remark or other dose. Sampled rows, rich in hits. Any-hit rate of the full collection: about 8%.
SMILES,SARS PLpro yeast,HCMV antiviral,LASV entry inh,MARV entry inh,FMDV inh,HCV inh
COC(=O)c1ccc2nc(Nc3nc4c(F)cc(F)cc4s3)sc2c1,-1%,-70*,3.2µM*,7.3µM*,0.25µM*,2%
CN(Cc1ccccc1)C(=O)c1ccc2c(c1)N(Cc1ccccc1F)C(=O)c1ccccc1S2(=O)=O,/,-23,?,?,43%,/
COc1cc(C2NC(=O)c3ccccc3O2)cc(OC)c1OC (stereo not drawn),0%,8,-1%,-6%,-10%,-8%
O=C(c1cccc(C(F)(F)F)c1)C1CCCN(Cc2cccn2-c2ncccn2)C1 (stereo not drawn),0%,?,/,/,?,?
O=C(N/N=C/C(Br)=C/c1ccccc1)c1ccncc1,-6%,?,/,/,4%,?
CC(C)CN1CN(Cc2ccco2)CNC1=S,6%,-10,21%,?,-8%,12%
COc1ccc(OCCN2CCN(C(=O)c3ccc(OC)c(OC)c3)CC2)cc1,1%,-14,?,?,?,8.9µM*
O=C(CCl)NCCNC(=O)c1cc(OCC(F)(F)F)ccc1OCC(F)(F)F,0%,-78*,-4%,?,-13%,22µM*
COc1cccc(CNC(=O)[C@H]2[C@H](CO)[C@H]3Cn4c(cccc4=O)[C@@H]2N3C(=O)C2CC2)c1,/,-20,/,/,/,/
CCc1cc2c(nc1CC)CCN(CCC(C)=NO[C@H](C)c1cn([C@H](CO)Cc3ccccc3)nn1)C2,/,/,/,-16%[14.2 µM],/,/
CCOC(=O)CSC1=C(C#N)[C@H](c2ccc3c(c2)OCO3)CC(=O)N1,/,/,/,16µM*,/,/
COc1ccccc1C(CNC(=O)CNC(=O)c1ccccc1Cl)N1CCCC1 (stereo not drawn),-9%,-101*,/,/,-11%,-10%
Cc1ccc(CNC(=O)c2cc(Sc3ccc(F)cc3F)nc3ccccc23)cc1,/,-66*,?,/,-13%,/
CC(=O)NCCNc1cc(-c2ccccc2C)ncn1,/,/,/,/,2%,/
CCN(CC)C(=O)CCNS(=O)(=O)c1ccc(C)cc1,3%,27,13%,1%,19%,?
CC(=O)Nc1ccc(-c2nnn(CC(=O)Nc3ccc4c(c3)OCO4)n2)cc1Cl,0%,-29,9%,-4%[46.1 µM],4%,5%
O=c1oc2c(O)c(O)cc3c(=O)oc4c(O)c(O)cc1c4c23,1.4µM*,/,?,4.1µM*,-24%,-8%[8.37 µM]
COc1cccc(-c2nc(N3CCC(C)CC3)c3ccccc3n2)c1O,-8%,52,-43%,?,-25%,?
CC(=O)c1ccc(N2CCC(c3cc(-c4ccc(Cl)cc4Cl)n[nH]3)CC2)c([N+](=O)[O-])c1,-10%,-60*,?,?,20µM*,11µM*
Oc1ccc(-[n+]2c(-c3ccccc3)cc(-c3ccccc3)cc2-c2ccccc2)cc1,-1%,-97*,/,/,10µM*,8.9µM*
O=C(c1ccc(Br)cc1)N(C1=NCCCCS1)c1ccccc1,6%,-63*,?,-18%,?,8%
OCc1ccc(-c2nn(Cc3ccccc3)c3ccccc23)o1,/,?,2.9µM*,2.6µM*,-1%,?
COc1ccc(N2C(=O)CC(Sc3ncn[nH]3)C2=O)c(OC)c1 (stereo not drawn),-29%,-98*,2%,20%,5%,16µM*
O=C(/C=C/c1cn(-c2ccccc2)nc1-c1cccnc1)N1CCCCC1,-1%,-60*,/,/,?,?
O=C(CCN1C(=O)/C(=C/c2ccccc2Cl)SC1=S)N1CCCC1,2%,-21,0%,-15%[46.1 µM],?,?
SMILES,SARS PLpro yeast,HCMV antiviral,LASV entry inh,MARV entry inh,FMDV inh,HCV inh
Fc1ccc(-c2nccc3[nH]nc(-c4ccccc4)c23)cc1,/,-31,/,/,/,/
CC(=O)Nc1ccc(OCc2cccc3ccccc23)cc1,?,-79*,/,/,0%,-13%
Oc1ccc(/C=N/Nc2ccnc3cc(Cl)ccc23)c(O)c1,1%,-26,/,2%,26%,10µM*
N#Cc1cc2c(nc1SCC(=O)Nc1ccc(Cl)cc1)C1CCN2CC1,?,-91*,-8%,0%,-16%,2.8µM*
CCn1c(=NC(=O)c2ccc(S(=O)(=O)N3CCOCC3)cc2)sc2cccc(OC)c21,-2%,-31,?,?,?,10µM*
CCN1C(=O)NC(=O)/C(=C/c2cc(C)n(-c3sc(C)c(C)c3C#N)c2C)C1=O,-3%,-35,?,?,-1%,17%
O=C(NCCCN1CCCC1)c1ccc2c(c1)N(Cc1ccccc1F)C(=O)c1ccccc1S2=O (stereo not drawn),22%,-33,/,/,-14%,-26%
